Results as given in PubChem BioAssay (EPA / NIEHS).
Results filed as inconclusive are left out. The source made the active and inactive calls. How the source made its calls, unless noted: active means hit-call score of the fitted dose curve at least 0.9, where 1 is the maximum; inactive means score below 0.9.

Experiments:
[1] = CCTE_Mundy_HCI_iCellGluta_NOG_NeuronCount: CCTE's Neurite Outgrowth Assay in iCellGluta cells for Neuron Count, Mundy Lab (AID 2284340; active means hit-call score of the fitted dose curve at least 0.9, where 1 is the maximum;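 further: cells fixed about 48 h after compound addition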)
Summary of the method: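 Neuron count read by automated high-content imaging of Hoechst 33342 and betaIII-tubulin/Alexa Fluor-488 labelling in human iPSC glutamatergic neurons. Activity fitted relative to DMSO.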

[2] = test system: SERPINA7 (gene 6906); assay: CCTE_GLTED_hTBG: CCTE's human Thyroxine-binding Globulin (TBG) Inhibition Assay, Great Lakes Toxicology and Ecology Division (GLTED) Lab (AID 2284343; active means hit-call score of the fitted dose curve at least 0.9, where 1 is the maximum;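 further: active chemicals lower fluorescence versus DMSO baseline by displacing probe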)
Summary of the method: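 Cell-free displacement of the fluorescent probe ANSA from human thyroxine-binding globulin after 2 h exposure. Read-out at ex 380/em 475 nm; DMSO baseline.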

[3] = VALA_TUBHUV_Agonist_TubuleLength: VALA Sciences human Umbilical Vein Endothelial Tubule Formation (TUBHUV) Agonism Assay (AID 2284337; active means hit-call score of the fitted dose curve at least 0.9, where 1 is the maximum)
Summary of the method: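 Tubule length quantified by CD31 immunofluorescence imaging after fixation. HUVEC-HDF co-cultures (1:3) pre-grown 3 days with 10 ng/ml VEGF, then dosed 3 days in VEGF medium; 0.1 % DMSO vehicle baseline.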

[4] = VALA_TUBIPS_Agonist_CellCount: Viability Assessment in the VALA Sciences human iPS-derived Endothelial Tubule Formation (TUBIPS) Agonism Assay (AID 2284338; active means hit-call score of the fitted dose curve at least 0.9, where 1 is the maximum)
[5] = Tanguay_ZF_120hpf_DP24: Oregon State University Tanguay Lab 24 Hour Post-fertilization zebrafish Assay for Delayed Development (AID 2284390)
Summary of the method: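 Scored at 24 hpf as a binary present/absent call of delayed development by brightfield, with dead embryos not assessed. Embryos (5D wild type, chorion removed with pronase at 4 hpf) dosed statically from 6 hpf at 28 C in 0.64% DMSO.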

[6] = Tanguay_ZF_120hpf_MORT: Oregon State University Tanguay Lab 120 Hour Post-fertilization zebrafish Assay for Mortality (AID 2284399)
Summary of the method: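 Mortality, recorded present/absent via brightfield imaging at 24 and 120 hpf, in 5D zebrafish embryos exposed statically from 6 hpf after pronase chorion removal. Exposure at 28C, 0.64% DMSO vehicle, DMSO baseline.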

[7] = Tanguay_ZF_120hpf_EDEM: Oregon State University Tanguay Lab 120 Hour Post-fertilization zebrafish Assay for Edema Malformation (AID 2284400)
Summary of the method: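 Edema recorded as a binary endpoint under brightfield at 120 hpf, excluding embryos that died. Exposure was static, sealed, 28C, from 6 hpf in dechorionated wild-type larvae, final DMSO 0.64%, DMSO as baseline.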

[8] = Tanguay_ZF_120hpf_MUSC: Oregon State University Tanguay Lab 120 Hour Post-fertilization zebrafish Assay for Muscle Malformation (AID 2284401)
Summary of the method: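 Scored as a binary brightfield endpoint at 120 hpf, fitted versus DMSO. Single dechorionated wild-type (Tropical 5D) zebrafish embryos per well, statically exposed at 28C from 6 hpf onward with final DMSO 0.64%.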

[9] = Tanguay_ZF_120hpf_TCHR: Oregon State University Tanguay Lab 120 Hour Post-fertilization zebrafish Assay for Touch Responsive (AID 2284403)
Summary of the method: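 Binary touch-response calls are made at 120 hpf in 5D wild-type zebrafish larvae. These larvae were dechorionated with pronase and exposed singly from 6 hpf in sealed, dark plates at 28 °C with 0.64% DMSO final; dead embryos are excluded.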

[10] = CCTE_Padilla_ZF_Score.Spine: CCTE's 144 Hour Post-fertilization zebrafish Assay Score for Spine Malformation, Padilla Lab (AID 2284407)
Summary of the method: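 Spine malformation scored at 6 dpf by two independent blinded observers under stereomicroscope, after static sealed exposure from 6–8 hpf at 26C in Hanks' solution with rinse on 5 dpf. Positive-direction fit against DMSO control.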

[11] = CCTE_Padilla_ZF_Score.Swim_bladder: CCTE's 144 Hour Post-fertilization zebrafish Assay Score for Swim Bladder Malformation, Padilla Lab (AID 2284408)
Summary of the method: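 Swim bladder inflation scored at 6 dpf by two blinded observers under a stereo microscope. Exposure ran from 6–8 hpf in sealed wells of 10% Hanks' at 26C, with rinsing at 5 dpf; DMSO served as baseline.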

[12] = CCTE_Padilla_ZF_Score.Position: CCTE's 144 Hour Post-fertilization zebrafish Assay Score for Position, Padilla Lab (AID 2284409)
Summary of the method: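 Wild-type zebrafish embryos (with chorions) exposed singly from 6–8 hpf in sealed wells of Hanks' solution at 26C, rinsed at 5 dpf. At 6 dpf, blinded assessors scored abnormal water-column position by brightfield stereomicroscopy, relative to DMSO.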

[13] = CCTE_Padilla_ZF_Score.Tail: CCTE's 144 Hour Post-fertilization zebrafish Assay Score for Tail Malformation, Padilla Lab (AID 2284414)
Summary of the method: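 Tail malformations were scored at 6 dpf by two blinded assessors under a stereo microscope. Chorionated embryos had been exposed from 6-8 hpf in sealed wells of 10% Hanks' at 26 C, then rinsed free of chemical at 5 dpf.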

[14] = CCTE_Padilla_ZF_Score.Blood_pooling: CCTE's 144 Hour Post-fertilization zebrafish Assay Score for Blood Pooling, Padilla Lab (AID 2284415)
Summary of the method: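 Blood pooling was scored at 6 dpf under a stereo microscope by two blinded assessors, fitted upward against DMSO. Single embryos were dosed at 6–8 hpf in 10% Hanks', kept sealed at 26C (14:10 h cycle) and rinsed at 5 dpf.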

[15] = CCTE_Padilla_ZF_Score.Any: CCTE's 144 Hour Post-fertilization zebrafish Assay Score for Any Mortality or Malformation, Padilla Lab (AID 2284416)
Summary of the method: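 Wild-type zebrafish embryos with chorions, one per well in 10% Hanks' from 6–8 hpf, dosed in sealed plates at 26 C, 14:10 h light:dark; rinsed at 5 dpf; blinded scoring at 6 dpf for death or malformation, versus DMSO.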

[16] = test system: SRY-box transcription factor 17 (SOX17) Protein Expression, Deisenroth Lab, SOX17 (gene 64321); assay: CCTE_Deisenroth_DEVTOX-GLR_legacy_Sox17: (Legacy) CCTE's DevTox GLR-Endo Assay Evaluation of SRY-box transcription factor 17 (SOX17) Protein Expression, Deisenroth Lab (AID 2284341); details: actives raise or lower the signal
Summary of the method: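 Endoderm-differentiation readout in RUES2-GLR human pluripotent cells at 48 h, concentrations spanning 1 nM - 200 uM. Sox17-positive cells divided by total cell count; gain or loss relative to DMSO solvent control, n=4 experimental replicates.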

[17] = test system: SRY-box transcription factor 2 (SOX2) Protein Expression, Deisenroth Lab, SOX2 (gene 6657); assay: CCTE_Deisenroth_DEVTOX-GLR_legacy_Sox2: (Legacy) CCTE's DevTox GLR-Endo Assay Evaluation of SRY-box transcription factor 2 (SOX2) Protein Expression, Deisenroth Lab (AID 2284346)
Summary of the method: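 Percent Sox2-positive cells was scored by high-content imaging of 5 fields per well. Positivity cutoff was 5x BMAD over the directed endoderm control, and the DMSO median was subtracted. Cells were RUES2-GLR, dosed twice at 24-h intervals over 48 h of differentiation (1 nM-200 uM).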

[18] = test system: SRY-box transcription factor 17 (SOX17) Protein Expression, Deisenroth Lab, SOX17 (gene 64321); assay: CCTE_Deisenroth_DEVTOX-GLR_Endo_SOX17: CCTE's DevTox GLR-Endo Assay Evaluation of SRY-box transcription factor 17 (SOX17) Protein Expression, Deisenroth Lab (AID 2284413)
Summary of the method: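 RUES2-GLR human pluripotent cells were seeded 24 h, then differentiated toward endoderm for 48 h with two chemical exposures 24 h apart (10-point series, 1 nM - 200 uM). Nuclei-stained fixed cells were imaged; endpoint is percent change in SOX17+ cells versus 0.2% DMSO.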

[19] = test system: Brachyury (BRA) Protein Expression, TBXT (gene 6862); assay: CCTE_Deisenroth_DEVTOX-GLR_Endo_BRA: CCTE's DevTox GLR-Endo Assay Evaluation of Brachyury (BRA) Protein Expression, Deisenroth Lab (AID 2284417)
Summary of the method: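 Read-out: BRA+ cell count divided by total cell count by high-content imaging (5 fields per well), expressed relative to 0.2% DMSO solvent control. RUES2-GLR cells dosed twice over a 48 h differentiation; concentrations 1 nM - 200 uM.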

[20] = CCTE_Deisenroth_DEVTOX-GLR_Endo_CellCount: Viability Assessment in CCTE's DevTox GLR-Endo Assay, Deisenroth Lab (AID 2284420)
Summary of the method: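 RUES2-GLR human pluripotent cells seeded 24 h, then differentiated 48 h with two chemical exposures at 24 h intervals (10-point, 1 nM - 200 uM). Fixed, nuclear-stained, imaged; nuclei counts give % change in cell count versus 0.2% DMSO.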

Measured: AC50

CO/N=C(/C(=O)OC)c1ccccc1COc1ccccc1C
active: [1] 31.4 µM | [2] 34.2 µM

Cc1ccc(N)cc1N
inactive: [4]
active: [3] 7.57 µM

CCOP(=S)(OCC)SCSCC
active: [2] 24.7 µM
inactive: [1]

CCCN(CCC)c1c([N+](=O)[O-])cc(C(C)C)cc1[N+](=O)[O-]
active: [2] 11.7 µM

NC(=O)C(F)(F)C(F)(F)F
inactive: [5] | [6] | [7] | [8] | [9] | [10] | [11] | [12] | [13] | [14] | [15]

C=CC(=O)OCC(F)(F)C(F)F
active: [5] 45.3 µM | [6] 64 µM | [8] 54.6 µM | [15] 9.85 µM
inactive: [7] | [9] | [10] | [11] | [12] | [13] | [14]

O=C(O)C(F)(F)C(F)(F)C(=O)O
inactive: [5] | [6] | [7] | [8] | [9] | [10] | [11] | [12] | [13] | [14] | [15]

COC(=O)C(F)(F)C(F)(F)OC(F)(C(F)(F)F)C(F)(F)OC(F)=C(F)F (centres undefined)
active: [2] 22.3 µM | [6] 22.2 µM
inactive: [5] | [7] | [8] | [9] | [10] | [11] | [12] | [13] | [14] | [15]

CCCCC(CC)COP(=O)(Oc1ccccc1)Oc1ccccc1 (centres undefined)
active: [2] 4.21 µM

O=P(Oc1ccccc1)(Oc1ccccc1)Oc1ccccc1
active: [2] 3.18 µM

CCCCCCCc1ccc(O)cc1
active: [2] 18.5 µM

CCOP(=S)(Oc1ccc([N+](=O)[O-])cc1)c1ccccc1 (centres undefined)
active: [2] 1.84 µM

OCC(F)(F)OC(F)(F)C(F)(F)OC(F)(F)C(F)(F)OC(F)(F)CO
inactive: [9] | [10] | [11] | [12] | [13] | [14] | [15]
active: [2] 44.1 µM | [5] 33.3 µM | [6] 57.6 µM | [7] 28.9 µM | [8] 36.7 µM

O=[N+]([O-])c1ccc(Cl)c(Cl)c1
inactive: [2]

CC(O)C(F)(F)C(F)(F)F (centres undefined)
inactive: [5] | [6] | [7] | [8] | [9] | [10] | [11] | [12] | [13] | [14] | [15]

FC(F)(F)C(F)(C(F)(F)F)C(F)(F)C(F)(F)CC1CO1 (centres undefined)
not listed: [2] | [3] | [4] | [16] | [17] | [18] | [19] | [20]
inactive: all other assays above

OCC(F)(F)OC(F)(F)C(F)(F)OC(F)(F)C(F)(F)OC(F)(F)F
inactive: [1] | [5] | [6] | [7] | [8] | [9] | [10] | [14]
active: [11] 27.5 µM | [12] 34.4 µM | [13] 20.2 µM | [15] 27.5 µM

O=C(O)C(F)(F)OC(F)(F)C(F)(F)OC(F)(F)C(=O)O
not listed: [2] | [3] | [4] | [16] | [17] | [18] | [19] | [20]
inactive: all other assays above

CCOc1ccc(C(C)(C)COCc2cccc(Oc3ccccc3)c2)cc1
inactive: [1] | [2]

O=P1(N(CCCl)CCCl)NCCCO1 (centres undefined)
inactive: [16] | [17] | [18] | [19] | [20]

CCCCc1ccc(O)cc1
active: [2] 63 µM

O=C(O)C=CC(F)(C(F)(F)F)C(F)(F)F
not listed: [2] | [3] | [4] | [16] | [17] | [18] | [19] | [20]
inactive: all other assays above

O=C(O)C(F)(F)OC(F)(F)C(F)(F)OC(F)(F)F
not listed: [2] | [3] | [4] | [16] | [17] | [18] | [19] | [20]
inactive: all other assays above

OCC(F)(F)OC(F)(F)C(F)(F)OC(F)(F)CO
inactive: [5] | [6] | [7] | [8] | [9] | [10] | [11] | [12] | [13] | [14] | [15]

c1ccc(OP(Oc2ccccc2)Oc2ccccc2)cc1
inactive: [2]

CCC(C)(C)c1ccc(O)cc1
active: [2] 50 µM

O=S(=O)(F)C(F)(F)C(F)(F)C(F)(F)C(F)(F)C(F)(F)C(F)(F)C(F)(F)C(F)(F)F
inactive: [5] | [6] | [7] | [8] | [9] | [10] | [11] | [12] | [13] | [14] | [15]

O=C(O)C(F)(OC(F)(F)C(F)(F)C(F)(F)F)C(F)(F)F (centres undefined)
not listed: [2] | [3] | [4] | [16] | [17] | [18] | [19] | [20]
inactive: all other assays above
